Screening results as filed in PubChem.
Rows were chosen to be rich in hits. Some 10% of all compounds tested hit in one or more screens of this group.
GLA inh pH 4.5: inhibitors of human alpha-galactosidase A at pH 4.5; P06280; 230,000 tested, under 10 active; activity change, negative = inhibition, % at 105 µM; purified enzyme, 4-MU-alpha-Gal fluorescence, pH 4.5;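 further: 0% = full activity with enzyme and -100% = basal without enzyme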
Target sequence (P06280 whole entry, looked up): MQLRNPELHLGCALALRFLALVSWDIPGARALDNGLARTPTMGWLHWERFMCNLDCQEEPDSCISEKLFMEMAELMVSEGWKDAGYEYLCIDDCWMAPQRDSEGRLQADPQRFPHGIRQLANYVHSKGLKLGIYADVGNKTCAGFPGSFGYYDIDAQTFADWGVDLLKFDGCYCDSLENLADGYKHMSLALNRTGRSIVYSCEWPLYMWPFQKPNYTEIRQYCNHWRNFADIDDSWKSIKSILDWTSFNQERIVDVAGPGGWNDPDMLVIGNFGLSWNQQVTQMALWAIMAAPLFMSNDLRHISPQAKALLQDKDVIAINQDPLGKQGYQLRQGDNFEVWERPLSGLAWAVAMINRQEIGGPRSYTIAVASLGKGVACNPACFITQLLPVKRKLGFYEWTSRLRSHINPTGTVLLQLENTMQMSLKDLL
12-hLO inh: inhibitors of human 12-lipoxygenase (ALOX12); purified 12-hLO, xylenol orange hydroperoxide absorbance; Potency, µM (series often up to 57.1 µM), for inactives: at the top dose activity change, negative = inhibition, actives largely listed as inhibitors; P18054; 150,000 tested, 0.12% active; further: potency means the concentration at half of the fitted maximal effect; nearly all actives have a fitted effect of over 55% in size
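150 nM 12hLO, 25 mM Hepes pH 7.0 + 0.01% Triton X-100; cpd preinc 15 min RT; 40 uM arachidonic acid, 30 min RT; Fe-XO 30 min; A573/A405 ratio as read-out.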
PNC inhibitor: inhibitors of perinucleolar compartment assembly; PC3M PTB-GFP, PNC prevalence imaging, 16 h; active compounds read low; activity change (PNC), negative = inhibition, % at 10 µM; 140,000 tested, 3.1% active; AID 2417;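 active means readout at or below -70, meaning at least 70% loss of cells showing the perinucleolar compartment, a nuclear body marking cancer cells; inconclusive means readout between -30 and a set limit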;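 further: plate controls were DMSO wells for no effect and camptothecin positive control wells for full effect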
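PC3M cells stably expressing PTB-GFP, 750–1000 cells/well, treated 16 h at 37 °C with compound (23 nl of library stock), in duplicate. After paraformaldehyde fixation and Hoechst stain, imaged at 20x; PNC prevalence scored by image analysis.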
HPGD block: blocks human HPGD enzyme activity. P15428. purified HPGD, NADH fluorescence kinetic, PGE2 substrate. Potency, µM, inactives show at the top dose activity change, negative = inhibition, usual class: inhibitors. 150,000 tested, 4.3% active. AID 894; active means well fitted inhibition curve with a large enough effect, not every such curve was filed as active; inconclusive means small, poorly fitted or top-dose-only effect, or another doubt; inactive means no such curve, though single readings can be large or run the other way; further: potency means the concentration at half of the fitted maximal effect
Target sequence (P15428 whole entry, looked up): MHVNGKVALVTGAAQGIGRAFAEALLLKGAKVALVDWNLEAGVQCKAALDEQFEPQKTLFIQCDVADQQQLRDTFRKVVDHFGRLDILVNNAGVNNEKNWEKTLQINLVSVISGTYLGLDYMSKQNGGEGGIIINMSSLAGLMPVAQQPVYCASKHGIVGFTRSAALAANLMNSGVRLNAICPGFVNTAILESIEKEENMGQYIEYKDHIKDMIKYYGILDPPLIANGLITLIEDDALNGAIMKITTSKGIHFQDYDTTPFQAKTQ
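NADH formation kinetics: reaction with 30 uM PGE2 and 1 mM NAD+ (final), 20 nM enzyme, Tris-HCl pH 8 with Tween 20, after 15 min compound preincubation at room temperature. Fluorescence change, last versus first of five reads.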
ALDH1A1 inh: ALDH1A1 (human) enzyme inhibition. Purified ALDH1A1, NADH fluorescence, propionaldehyde substrate. Potency, µM (top dose mostly 75.3 µM), for the others: at the top dose activity, negative = inhibition, hits mostly inhibitors. AID 1030. P00352. 220,000 tested, 7.3% active; active means well fitted inhibition curve with a large enough effect, not every such curve was filed as active; inconclusive means small, poorly fitted or top-dose-only effect, or another doubt; inactive means no such curve, though single readings can be large or run the other way;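 further: potency means the concentration at half of the fitted maximal effect; plate controls were no enzyme wells and a reference inhibitor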
GLA spleen mod: inhibitors or activators of human alpha-galactosidase in spleen homogenate | AID 2107 | Potency, µM (highest dose often 80 µM), for the others: at the top dose activity change, negative = inhibition, usual class: inhibitors | P06280 | 240,000 tested, 0.008% active | human spleen homogenate, 4MU-alpha-Gal fluorescence, 40 min;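 further: potency means the concentration at half of the fitted maximal effect; 0% = enzyme with vehicle and -100% = no enzyme basal signal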
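Human spleen homogenate (1 ug) was the enzyme source, with 4-methylumbelliferyl-alpha-D-galactopyranoside (1 mM final) in pH 5.0 citrate buffer with 0.01% Tween-20. Compounds were titrated; after 40 min at 37C, NaOH/glycine stop, 4-MU fluorescence read; AC50 from Hill fits.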
The depositor's hits bear a star; [ ] = dose if it differs, or a comment. Unless noted, the call rests on the fitted dose curve; in most records, active means well fitted curve in the direction sought with a large enough effect; inconclusive means small, poorly fitted or top-dose-only effect, or another doubt; inactive means no such curve, though single readings can be large; an effect the other way counts as inactive or inconclusive. Unless noted, on the % scale 0 is the no-effect control and ±100 the full control effect.

Screening CC(C)(C)C(=O)[C@@H]1[C@@H]2C(=O)N(C3CCCCC3)C(=O)[C@@H]2[C@H]2c3ccccc3C=CN12 returned GLA inh pH 4.5 3.6, 12-hLO inh 13.8%, PNC inhibitor inconclusive, HPGD block inconclusive, ALDH1A1 inh 20µM* and GLA spleen mod -2.2%.
`O=C(COC(=O)c1cnc(Cl)c(Cl)c1)NCc1ccc2c(c1)OCO2` gave GLA inh pH 4.5 -6.4, 12-hLO inh -1.2%, PNC inhibitor 7.7, HPGD block -3.2%, ALDH1A1 inh 2.24µM* and GLA spleen mod 0.6%.
For CCCC(c1cc(C(C)(C)C)c(O)cc1C)c1cc(C(C)(C)C)c(O)cc1C the results were 12-hLO inh -3.6%[11.4 µM], HPGD block -19.7% and ALDH1A1 inh 7.3%[13.5 µM].
`CSc1cc(C)n(-c2ccccc2)c(=S)c1C(C)=O` gave GLA inh pH 4.5 -9.1, 12-hLO inh 0.0%, PNC inhibitor inconclusive, HPGD block -13.8%, ALDH1A1 inh 2.9% and GLA spleen mod -21.8%.
For Cc1ccc(NC(=O)c2ccc(Br)o2)cc1S(=O)(=O)N(C)C the results were GLA inh pH 4.5 -5.1, ALDH1A1 inh 14.1µM* and GLA spleen mod -2.9%.
CCc1ccc(S(=O)(=O)Nc2ccc(O)c(C(=O)O)c2)cc1 was read as 12-hLO inh -7.4%, HPGD block -9.4% and ALDH1A1 inh inconclusive.
`CC(C)C1NC2(C(=O)c3ccccc3C2=O)C2C(=O)N(c3ccc(F)cc3)C(=O)C12` (stereo not given) gave GLA inh pH 4.5 -5.8, 12-hLO inh -5.2%, PNC inhibitor 28.6, HPGD block 31.6µM*, ALDH1A1 inh 1.26µM* and GLA spleen mod -7.5%.
COc1ccccc1N1CCN(C(CNS(C)(=O)=O)c2cccnc2)CC1 (stereo not given) was read as GLA inh pH 4.5 7.0, ALDH1A1 inh 10µM* and GLA spleen mod -4.5%.
Screening Cc1cc(C)c2cc(C(c3nnnn3C3CCCC3)N3CCOCC3)c(=O)[nH]c2c1 (stereo not given) returned GLA inh pH 4.5 3.0, 12-hLO inh 2.7%, PNC inhibitor -6.4, HPGD block inconclusive, ALDH1A1 inh 14.1µM* and GLA spleen mod 15.0%.
Screening CCCN1CCN(C(c2cc3cc(OCC)ccc3[nH]c2=O)c2nnnn2C2CCCCC2)CC1 (stereo not given) returned GLA inh pH 4.5 8.0, 12-hLO inh -2.1%, PNC inhibitor -2.1, HPGD block inconclusive, ALDH1A1 inh inconclusive and GLA spleen mod 0.2%.
For O=c1[nH]n2c(=O)c3c([nH]c2c1N=Nc1cccc(Cl)c1)CCC3 the results were GLA inh pH 4.5 2.0, 12-hLO inh 2.0%, PNC inhibitor inconclusive, HPGD block 7.08µM*, ALDH1A1 inh inconclusive and GLA spleen mod 0.5%.
For COCCNc1nc(C)nc2c1nc(-c1ccccc1)n2C1CCN(Cc2ccccc2)C1 (stereo not given) the results were GLA inh pH 4.5 -7.8, 12-hLO inh -2.1%, HPGD block inconclusive, ALDH1A1 inh inconclusive and GLA spleen mod 0.8%.
For O=C(CCC1CCCCC1)Nc1c2c(nn1-c1ccc(F)cc1)CS(=O)(=O)C2 the results were GLA inh pH 4.5 2.7, 12-hLO inh -1.4%, PNC inhibitor -12.2, HPGD block -7.3%, ALDH1A1 inh 10µM* and GLA spleen mod 0.2%.
O=[N+]([O-])c1c(C(Cl)Cl)nn(-c2ccccc2)c1N1CCOCC1 was read as GLA inh pH 4.5 -1.7, ALDH1A1 inh -8.2% and GLA spleen mod 1.7%.
CCOC(=O)c1c(C)oc(NC(=O)CCl)c1C(=O)OCC was read as GLA inh pH 4.5 7.4, ALDH1A1 inh 3.55µM* and GLA spleen mod 3.4%.
`CCOC(=O)c1c(NC(=O)CSc2nnc(-c3cccc(C)c3)n2CC)sc(C(C)=O)c1C` gave GLA inh pH 4.5 -23.8, 12-hLO inh -2.2%, PNC inhibitor 34.6, HPGD block 15.8µM*, ALDH1A1 inh 4.8% and GLA spleen mod 0.9%.
For Cc1ccc(N)c2c1OCCC2=O the results were GLA inh pH 4.5 -12.4, 12-hLO inh -0.9%, PNC inhibitor -117.9*, HPGD block -6.4%, ALDH1A1 inh -6.2% and GLA spleen mod -13.4%.
`CCNC(=S)Nc1cc(Cl)ccc1Oc1ccccc1` gave GLA inh pH 4.5 -19.9, 12-hLO inh -8.9%, PNC inhibitor -7.8, HPGD block -3.5%, ALDH1A1 inh -2.0% and GLA spleen mod 1.1%.
`CC(C)C[C@@H](CN(C)N=O)N(C[C@H](Cc1ccccc1)N(CCc1ccccc1)N=O)N=O` gave GLA inh pH 4.5 -5.1, ALDH1A1 inh 8.91µM* and GLA spleen mod 4.4%.
`C[C@H](CO)NC(=O)[C@H]1C[C@@H]1[C@H](NP(=O)(c1ccccc1)c1ccccc1)c1ccccc1` gave GLA inh pH 4.5 5.1, 12-hLO inh -5.8%, HPGD block -7.3%, ALDH1A1 inh 2.2% and GLA spleen mod 3.1%.
Screening CS(=O)(=O)Nc1cccc(-c2ccc3ncnc(NCc4cccs4)c3c2)c1 returned ALDH1A1 inh -4.3% and GLA spleen mod 10.7%.
`O=C(Nc1ccccc1C(=O)Nc1nncs1)c1ccccc1` gave GLA inh pH 4.5 2.6 and GLA spleen mod 4.6%.
CCOC(=O)c1sc(NC(=O)CSc2nncs2)c(C(=O)OCC)c1C was read as GLA inh pH 4.5 -6.9, 12-hLO inh -13.3%, PNC inhibitor 8.5, HPGD block 28.2µM*, ALDH1A1 inh inconclusive and GLA spleen mod 2.3%.
O=C(c1cc2ccccc2o1)c1nc2c(n1O)CCCCC2 was read as GLA inh pH 4.5 -6.3, 12-hLO inh -13.8%, PNC inhibitor inconclusive, HPGD block 14.1µM*, ALDH1A1 inh -0.7% and GLA spleen mod 0.1%.
CCOc1ccc(Cc2nc(N)nc(N)n2)cc1 was read as GLA inh pH 4.5 0.1, 12-hLO inh -0.6%, PNC inhibitor -100.0*, HPGD block -10.8%, ALDH1A1 inh 10.6% and GLA spleen mod -2.3%.
Screening COC(=O)c1cc(S(=O)(=O)N2CCC(C)CC2)ccc1F returned GLA inh pH 4.5 0.2, 12-hLO inh -7.2%, PNC inhibitor 9.6, HPGD block inconclusive, ALDH1A1 inh 28.2µM* and GLA spleen mod 5.7%.
Screening COC(=O)C1CCN(C(=O)CSc2nc3ccc(OC)cc3[nH]2)CC1 returned GLA inh pH 4.5 -8.1, ALDH1A1 inh 4.0% and GLA spleen mod -2.7%.
